Source: PubChem (several laboratories)
aSyn 5UTR inh – MLPCN primary screen, SNCA 5' untranslated region. hit rate 0.82% among 300,000. AID 1813, 2009. alpha-synuclein 5'UTR reporter, inhibitor activity. inhibition, % (tested at 7.5 µM); in the data active means inhibition above about 60%;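 further: H4 neuroglioblastoma cells stably carrying SNCA 5'UTR luciferase fusion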
IEC-6 tox – cytotoxicity in IEC-6 intestinal epithelial cells, primary screen, cytotoxicity control for KLF5 inhibitor project, cell-based, luminescence. IEC-6 cytotoxicity, luminescence viability. inhibition, % at 5 µM. hit rate 0.78% among 290,000; in the data active means inhibition above about 22%
APP transl inh – inhibitors of APP translation via 5'UTR reporter, primary screen, APP 5'UTR luciferase, SH-SY5Y cells; hit rate 0.82% among 190,000; inhibition, % at 2 µM; AID 1285, 2008; SH-SY5Y APP 5'UTR-luciferase reporter, luminescence;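 active means inhibition above a set limit, derived from the sample mean plus 3 SD, cut at about 45% in these data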
KLF5 inh – KLF5 expression inhibitors, primary screen, DLD-1 cells, luminescence; inhibition, % at 5 µM; DLD-1 KLF5 promoter-luciferase reporter; hit rate 0.23% among 290,000;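 active means inhibition above a per-plate limit of that plate's mean compound inhibition plus 3 SD, cut at about 60% in these data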;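 further: higher means less KLF5 promoter-driven luciferase light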
Ba/F3 V617F tox – reduced viability of JAK2V617F-dependent Ba/F3 cells, primary screen, JAK2V617F inhibitor project, cell-based, Ba/F3 EpoR-JAK2V617F, luminescence; ATP luminescence; inhibition, % at 5.6 µM; hit rate 1.1% among 220,000; AID 1446, 2008;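 active means inhibition above the campaign mean plus 3 SD over all tested compounds, cut at about 24% in these data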;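 further: cytokine-independent growth of Ba/F3 cells driven by EpoR plus mutant JAK2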
BaF3 tox – parental Ba/F3 cell viability inhibition, counter-screen for JAK2V617F inhibitor project, murine pro-B, CellTiter-Glo luminescence; hit rate 1.1% among 220,000; CellTiter-Glo ATP luminescence; inhibition, % at 5.6 µM;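 active means inhibition above a per-campaign cutoff, the mean inhibition of all tested compounds plus 3 SD, cut at about 27% in these data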
Large screens that a line does not name were inactive. Shown are actives, neighbours in structure and some others; about 2.2% of the full set was active somewhere.

Fc1ccccc1/C=N/Nc1nc(-c2ccccn2)nc2ccccc12	aSyn 5UTR inh 81 (no result: APP transl inh)
CN(C)c1nc(N(C)C)nc(N(C#N)CCOc2ccccc2)n1	none
Cc1ccc(S(=O)(=O)Nc2ccc3c(c2)OCCO3)c(C)c1NS(C)(=O)=O	none (no result: APP transl inh, Ba/F3 V617F tox, BaF3 tox)
Oc1ccccc1C1Nc2cccc3cccc(c23)N1	none
CC(C)c1nc2sc3c(NCc4ccco4)ncnc3c2c2c1COC(C)(C)C2	aSyn 5UTR inh 71.0
Cc1cc(=O)n2nc(N3CCCC(C(=O)Nc4ccc(C)c(C)c4)C3)sc2n1 (stereo not drawn)	none (no result: APP transl inh, Ba/F3 V617F tox, BaF3 tox)
CCn1c(=O)c2c(nc3n2CC(C)CN3CCc2ccccc2)n(C)c1=O (stereo not drawn)	none
COc1cccc(NC(=O)CSc2nc3ccccc3nc2N2CCCC2)c1	none (no result: APP transl inh, Ba/F3 V617F tox, BaF3 tox)
Cc1cc(C(=O)CSc2nnc3ccccn23)c(C)n1-c1ccccc1	aSyn 5UTR inh 102
O=C1/C(=C/c2ccccn2)COc2ccccc21	none
CCCN1C2CCCC1CC(NC(=O)c1cccc([N+](=O)[O-])c1)C2 (stereo not drawn)	none (no result: APP transl inh, Ba/F3 V617F tox, BaF3 tox)
CCOC(=O)c1ccccc1-c1csc(N)n1	BaF3 tox 53
Cc1cccc(C(=O)N[C@H](C(=O)Nc2cc(S(=O)(=O)N3CCCCC3)ccc2C)C(C)C)c1	none
CCn1c2c(c(=N)c3c1CCC3)CCC2	BaF3 tox 28
O=C(CN1C(=O)c2ccccc2S1(=O)=O)c1cccc(Br)c1	aSyn 5UTR inh 84 (no result: APP transl inh, Ba/F3 V617F tox, BaF3 tox)
CCOc1cc(Br)ccc1S(=O)(=O)N1CC(C)OC(C)C1 (stereo not drawn)	BaF3 tox 93
COc1ccc(CN(C(=O)CN2C(=O)c3ccccc3S2(=O)=O)C(C(=O)NCC2CCCO2)c2ccncc2)cc1 (stereo not drawn)	none
COc1ccc(N2C(=O)CC(Sc3nnc(-c4ccccc4)o3)C2=O)cc1 (stereo not drawn)	APP transl inh 46
O=C(CN1C(=O)c2ccccc2S1(=O)=O)N1CCN(c2ccccc2F)CC1	none
Cc1cccc(-c2noc(-c3ccc4c(c3)OCO4)n2)c1	none
C/C(CC(C)(C)C1CCCCC1)=N\NC(N)=S	Ba/F3 V617F tox 80, BaF3 tox 73
CCCCCCCc1ccc(-c2ccc(O)cc2)nc1	none
CCOc1ccccc1NC(=O)c1cc(S(=O)(=O)NCc2ccco2)ccc1F	none (no result: APP transl inh, Ba/F3 V617F tox, BaF3 tox)
COc1cc(SC)ccc1C(=O)N(CC(=O)Nc1ccccc1Br)Cc1ccco1	none (no result: IEC-6 tox, APP transl inh, KLF5 inh, Ba/F3 V617F tox, BaF3 tox)
CCCCn1c(=O)[nH]c(=O)c2c1nc(-c1ccccn1)n2CC	none (no result: APP transl inh, Ba/F3 V617F tox, BaF3 tox)
N#CC1=C(N)OC2=C(CCc3ccccc32)C1c1ccccc1 (stereo not drawn)	aSyn 5UTR inh 70, APP transl inh 96
O=C(CNC(=O)c1ccccc1O)N/N=C/c1cc(Br)ccc1OC(=O)/C=C/c1ccco1	aSyn 5UTR inh 68.1
CCCNC(=O)CCn1nc(-c2ccc(Cl)cc2)c2ccccc2c1=O	aSyn 5UTR inh 82 (no result: APP transl inh)
CC(=O)CSc1ccc(-c2nc3ccccc3[nH]2)cn1	none (no result: APP transl inh, Ba/F3 V617F tox, BaF3 tox)
CCN1C(=O)C(=Cc2cccc(OC)c2Oc2ccc([N+](=O)[O-])cc2[N+](=O)[O-])SC1=S	aSyn 5UTR inh 80.3 (no result: APP transl inh, Ba/F3 V617F tox, BaF3 tox)
Cc1ccnc(NC(c2cccnc2)c2ccc3cccnc3c2O)c1 (stereo not drawn)	none
CCSc1nnc(-c2ccc(S(=O)(=O)N3CCCC3)cc2)n1C	APP transl inh 73
COc1cc2c(O)c3c(c(-c4ccc5c(c4)OCO5)c2cc1OC)C(=O)OC3	aSyn 5UTR inh 108
Cc1ccc(-c2cnn(-c3ccccc3)c2N)cc1	none (no result: APP transl inh, Ba/F3 V617F tox, BaF3 tox)
Cc1ccc(-c2nc3ccccn3c2Nc2ccccc2)o1	BaF3 tox 92
CC[N+]1(CC)CC2=Cc3c(ccc4ccccc34)C(C)C2C1 (stereo not drawn)	Ba/F3 V617F tox 63, BaF3 tox 54 (no result: APP transl inh)
CC(C)(C)c1ccc(C(=O)CCCSC2=C(C#N)C(c3ccco3)C3=C(CCCC3=O)N2)cc1 (stereo not drawn)	none (no result: aSyn 5UTR inh)
COc1cccc2c1-c1c(O)cccc1C2=O	none (no result: APP transl inh, Ba/F3 V617F tox, BaF3 tox)
c1ccc(-c2cn3nc(-c4ccccc4)sc3n2)cc1	aSyn 5UTR inh 101 (no result: IEC-6 tox, APP transl inh, KLF5 inh, Ba/F3 V617F tox, BaF3 tox)
Cc1ccc(C(=O)Nc2cccc(C(F)(F)F)c2)cc1NC(=O)c1cnnc2ccccc12	aSyn 5UTR inh 64 (no result: IEC-6 tox, APP transl inh, KLF5 inh, Ba/F3 V617F tox, BaF3 tox)
Cc1cc(Cl)c2oc(C(=O)N3CCN(c4ccncc4)CC3)c(C)c2c1	aSyn 5UTR inh 90 (no result: APP transl inh, Ba/F3 V617F tox, BaF3 tox)
CC(C)OCCCN1CN(S(=O)(=O)c2cccs2)c2nc3ccccc3nc21	none (no result: APP transl inh)
Cc1ccc(C(=O)Nc2cccc(C(F)(F)F)c2)cc1Nc1cncnc1	none (no result: APP transl inh, Ba/F3 V617F tox, BaF3 tox)
O=C(c1ccccc1)N1C(=O)C(c2ccccc2)Oc2ccccc21 (stereo not drawn)	aSyn 5UTR inh 81.7 (no result: APP transl inh)
Cc1ccc(C(=O)N/C(=C/c2ccco2)C(=O)N2CCOCC2)cc1	none (no result: APP transl inh, Ba/F3 V617F tox, BaF3 tox)
Cc1nnsc1C(=O)N/N=C/c1ccc2ccccc2c1O	aSyn 5UTR inh 120.0, APP transl inh 76.3
CN(C)c1cc[n+](CC(=O)N2c3ccccc3Sc3ccccc32)cc1	Ba/F3 V617F tox 23.8, BaF3 tox 37.3 (no result: aSyn 5UTR inh)
Cc1nc2ncccn2c1-c1csc(Nc2ccccc2)n1	none
COc1ccc(NS(=O)(=O)c2csc(C(=O)N3CCCC3)c2)c(OC)c1	none (no result: APP transl inh, Ba/F3 V617F tox, BaF3 tox)
CC(=O)Nc1ncc(Cc2cccc(Cl)c2)s1	Ba/F3 V617F tox 34.0, BaF3 tox 28.1
COc1cc2nc(N3CCN(c4cc(C)ccc4C)CC3)nc(N)c2cc1OC	aSyn 5UTR inh 94.5 (no result: APP transl inh, Ba/F3 V617F tox, BaF3 tox)
O=S(=O)(c1ccc(F)cc1)c1snnc1-c1ccccc1	APP transl inh 92.7, Ba/F3 V617F tox 60.8, BaF3 tox 67.5
CCn1c(C)nc2cc(C(=O)N/N=C/c3ccc(OC)cc3)ccc21	none
CCc1ccc(NC(=O)CCS(=O)(=O)c2ccc3c(c2)CCN3C(C)=O)cc1	none (no result: APP transl inh, Ba/F3 V617F tox, BaF3 tox)
O=C(NNC(=O)c1ccccc1O)c1ccc(Cl)c(S(=O)(=O)N2CCc3ccccc32)c1	none (no result: IEC-6 tox, APP transl inh, KLF5 inh, Ba/F3 V617F tox, BaF3 tox)
Cc1nn(Cc2cccc(F)c2)c(C)c1NC(=O)c1ccc(COc2ccccc2Cl)cc1	aSyn 5UTR inh 69
CCN(CC)S(=O)(=O)c1ccc(Oc2ccc(S(=O)(=O)N(CC)CC)cc2)cc1	Ba/F3 V617F tox 33, BaF3 tox 40
CCC(=O)Nc1nonc1-c1nc2ccccc2n1Cc1cccc2ccccc12	aSyn 5UTR inh 67.3, APP transl inh 89.2
O=C(COc1ccc(/C=N/NC(=O)c2cc3ccccc3o2)cc1Br)Nc1ccccc1	aSyn 5UTR inh 116
CCOc1cc(C(=O)N/N=C(\C)Cc2ccc(OC)cc2)cc(OCC)c1OCC	APP transl inh 86
COc1ccccc1/C=C/C(=O)OCC(=O)Nc1cc(C(F)(F)F)ccc1N1CCOCC1	APP transl inh 61.2
